The term AC50 denotes the concentration giving half of the maximal activity seen.

The values below come from PubChem BioAssay (EPA / NIEHS).

Holding throughout (conditions): mRNA level, 48 h; actives raise or lower the signal
Read-out in test [1]: CYP2E1 (gene 1571)
Briefly: LTEA_HepaRG_CYP2E1: Life Technologies and Expression Analysis (LTEA) Assay for CYP2E1 using HepaRG (AID 2283485). An outline of the steps:
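Readout is qRT-PCR of CYP2E1 mRNA, normalized to three housekeeping genes and fitted bidirectionally against 0.5% DMSO. HepaRG cells were dosed 48 h at eight concentrations, highest 100 uM with half-log dilutions.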

Read-out in test [2]: CYP4A11 (gene 1579)
Briefly: LTEA_HepaRG_CYP4A11: Life Technologies and Expression Analysis (LTEA) Assay for CYP4A11 using HepaRG (AID 2283486). An outline of the steps:
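Human hepatic HepaRG cultures receive duplicate 48 h exposures across a concentration-response series topping at 100 uM. Expression changes in CYP4A11 are measured by qRT-PCR relative to DMSO controls.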

Read-out in test [3]: Cytochrome P450 3A4 (Homo sapiens) (UniProt P08684)
Description: LTEA_HepaRG_CYP3A4: Life Technologies and Expression Analysis (LTEA) Assay for CYP3A4 using HepaRG (AID 2283487). An outline of the steps:
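HepaRG, 48 h exposure, 8-pt CRC from 100 uM (half-log), 0.5% DMSO, duplicates; serum-free induction medium. Readout: CYP3A4 mRNA, qRT-PCR, ACTB/GAPDH/POLR2A normalization. Bidirectional fit vs DMSO.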

Read-out in test [4]: Early growth response protein 1 (EGR1) transcription factor, EGR1 (gene 1958)
Description: LTEA_HepaRG_EGR1: Life Technologies and Expression Analysis (LTEA) Assay for Early growth response protein 1 (EGR1) transcription factor using HepaRG (AID 2283490). An outline of the steps: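 EGR1 expression change in human HepaRG after 48 h chemical exposure, assessed by housekeeping-normalized qRT-PCR; concentration-response up to 100 uM, fitted in both directions against DMSO controls.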

Read-out in test [5]: Ezrin (EZR), EZR (gene 7430)
Briefly: LTEA_HepaRG_EZR: Life Technologies and Expression Analysis (LTEA) Assay for Ezrin (EZR) using HepaRG (AID 2283491). An outline of the steps: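 Read-out is EZR transcript level by qRT-PCR, normalized to three housekeeping genes and fitted bidirectionally against the DMSO control. Human HepaRG cells received test chemicals for 48 h at eight half-log concentrations up to 100 uM in 0.5% DMSO.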

Read-out in test [6]: CYP3A5 (gene 1577)
Briefly: LTEA_HepaRG_CYP3A5: Life Technologies and Expression Analysis (LTEA) Assay for CYP3A5 using HepaRG (AID 2283493). An outline of the steps:
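Human HepaRG hepatic cells receive 48 h chemical treatment at eight concentrations (half-log steps from 100 uM) in 0.5% DMSO. Expression of CYP3A5 is quantified by Fluidigm qRT-PCR and normalized to three reference genes.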

Read-out in test [7]: Fatty Acid-Binding Protein 1 (FABP1), FABP1 (gene 2168)
Briefly: LTEA_HepaRG_FABP1: Life Technologies and Expression Analysis (LTEA) Assay for Fatty Acid-Binding Protein 1 (FABP1) using HepaRG (AID 2283494). An outline of the steps:
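Values reflect bidirectional concentration-response fitting of FABP1 mRNA change against 0.5% DMSO controls. Human HepaRG cultures received eight half-log doses (top 100 uM) for 48 h; expression quantified by TaqMan qRT-PCR with housekeeping-gene normalization.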

Read-out in test [8]: Glutamate-cysteine ligase catalytic (GCLC), GCLC (gene 2729)
Description: LTEA_HepaRG_GCLC: Life Technologies and Expression Analysis (LTEA) Assay for Glutamate-cysteine ligase catalytic (GCLC) using HepaRG (AID 2283498). An outline of the steps: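 Oxidative-stress marker GCLC is measured as mRNA change in human HepaRG liver cells after 48 h chemical treatment in 0.5% DMSO, eight concentrations from 100 uM. Activity is fitted bidirectionally against vehicle.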

Read-out in test [9]: growth arrest and DNA damage 45 (GADD45G), GADD45G (gene 10912)
Briefly: LTEA_HepaRG_GADD45G: Life Technologies and Expression Analysis (LTEA) Assay for growth arrest and DNA damage 45 (GADD45G) using HepaRG (AID 2283499). An outline of the steps:
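Concentration-response in HepaRG: 48 h dosing, 0.5% DMSO, highest level 100 uM. GADD45G expression by qRT-PCR, normalised to endogenous controls; bidirectional fit to DMSO.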

Read-out in test [10]: Glutathione S-transferase M3 (GSTM3), GSTM3 (gene 2947)
Briefly: LTEA_HepaRG_GSTM3: Life Technologies and Expression Analysis (LTEA) Assay for Glutathione S-transferase M3 (GSTM3) using HepaRG (AID 2283501). An outline of the steps:
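Expression of GSTM3 is determined by qRT-PCR in human liver HepaRG cells treated 48 h with an 8-point half-log range from 100 uM in 0.5% DMSO.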

Read-out in test [11]: Hypoxia-inducible factor 1-alpha (Homo sapiens) (UniProt Q16665)
Briefly: LTEA_HepaRG_HIF1A: Life Technologies and Expression Analysis (LTEA) Assay for Hypoxia-inducible factor 1 (HIF1A) Trancription factor using HepaRG (AID 2283503). An outline of the steps: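 HIF1A transcript level read by qRT-PCR (ACTB, GAPDH, POLR2A normalization) after 48 h chemical exposure of HepaRG cultures. Eight half-log concentrations, top 100 uM, 0.5% DMSO vehicle, duplicates; bidirectional curve fit against DMSO baseline.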

Read-out in test [12]: DNA damage-inducible transcript 3 (DDIT3), DDIT3 (gene 1649)
Description: LTEA_HepaRG_DDIT3: Life Technologies and Expression Analysis (LTEA) Assay for DNA damage-inducible transcript 3 (DDIT3) using HepaRG (AID 2283488). An outline of the steps: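 Cells are human HepaRG liver cells treated for 48 h with eight half-log concentrations up to 100 uM in 0.5% DMSO. Transcript levels come from qRT-PCR normalized to three housekeeping genes, with activity fitted in both directions relative to vehicle.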

Read-out in test [13]: Pro-epidermal growth factor (Homo sapiens) (UniProt P01133)
Description: LTEA_HepaRG_EGF: Life Technologies and Expression Analysis (LTEA) Assay for Epidermal growth factor (EGF) using HepaRG (AID 2283489). An outline of the steps: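 Concentration-response mRNA assay: HepaRG cells dosed 48 h (max 100 uM, 0.5% DMSO), EGF measured by qRT-PCR and normalized to ACTB/GAPDH/POLR2A.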

Read-out in test [14]: Cytochrome P450 3A7 (Homo sapiens) (UniProt P24462)
Briefly: LTEA_HepaRG_CYP3A7: Life Technologies and Expression Analysis (LTEA) Assay for CYP3A7 using HepaRG (AID 2283492). An outline of the steps:
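qRT-PCR of CYP3A7 in HepaRG lysates after 48 h treatment; concentration-response (8 points, max 100 uM) analysed bidirectionally relative to 0.5% DMSO controls.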

Read-out in test [15]: Cytochrome P450 4A22 (Homo sapiens) (UniProt Q5TCH4)
Briefly: LTEA_HepaRG_CYP4A22: Life Technologies and Expression Analysis (LTEA) Assay for Cytochrome P450 4A22 (CYP4A22) using HepaRG (AID 2283495). An outline of the steps:
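Concentration-response (8 points, max 100 uM, 0.5% DMSO) in human HepaRG liver cells after 48 h exposure. CYP4A22 mRNA by TaqMan qRT-PCR with housekeeping-gene normalization.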

Read-out in test [16]: Glutamate-cysteine ligase regulatory (GCLM), GCLM (gene 2730)
Description: LTEA_HepaRG_GCLM: Life Technologies and Expression Analysis (LTEA) Assay for Glutamate-cysteine ligase regulatory (GCLM) using HepaRG (AID 2283500). An outline of the steps: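 Endpoint is GCLM transcript level by qRT-PCR, normalized to three housekeeping genes, after 48 h chemical exposure of human HepaRG cells (0.5% DMSO vehicle, top 100 uM, half-log dilutions). Fitting was bidirectional relative to DMSO.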

Read-out in test [17]: Heat shock 70 kDa protein 1 (HSPA1A), gene 3303
Description: LTEA_HepaRG_HSPA1A: Life Technologies and Expression Analysis (LTEA) Assay for Heat shock 70 kDa protein 1 (HSPA1A) using HepaRG (AID 2283502). An outline of the steps:
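Cells were plated and cultured for 48 h, then switched to serum-free induction medium. Chemicals were added at eight half-log concentrations up to 100 uM for 48 h. RNA was then isolated and HSPA1A measured by qRT-PCR with bidirectional curve fitting against DMSO.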

Read-out in test [18]: Cytochrome P450 7A1 (Homo sapiens) (UniProt P22680)
Briefly: LTEA_HepaRG_CYP7A1: Life Technologies and Expression Analysis (LTEA) Assay for Cytochrome P450 7A1 (CYP7A1) using HepaRG (AID 2283496). An outline of the steps: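 HepaRG, 48 h exposure, 8-pt half-log series from 100 uM, 0.5% DMSO vehicle, duplicates. Readout: TaqMan qRT-PCR mRNA vs three housekeeping genes; bidirectional curve fit against DMSO baseline.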

Read-out in test [19]: Glutathione S-Transferase (GSTA2), GSTA2 (gene 2939)
Description: LTEA_HepaRG_GSTA2: Life Technologies and Expression Analysis (LTEA) Assay for Glutathione S-Transferase (GSTA2) using HepaRG (AID 2283497). An outline of the steps:
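Oxidative-stress marker GSTA2 is quantified by TaqMan qRT-PCR in HepaRG cultures treated 48 h across an eight-point range to 100 uM. Expression is normalized to endogenous controls and compared with 0.5% DMSO vehicle.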

SMILES strings stand for the structures. “And” between values parts separate entries of the source, which are not always exact repeats. Identical values can stand only once. More than one record can exist for a structure, and the calls need not agree. The source made the active and inactive calls. Rule for the calls: active = hit-call score of the fitted dose curve at least 0.9, where 1 is the maximum; inactive = score below 0.9.

Hypoxia-inducible factor 1-alpha (Homo sapiens), sequence (Q16665 whole entry, looked up): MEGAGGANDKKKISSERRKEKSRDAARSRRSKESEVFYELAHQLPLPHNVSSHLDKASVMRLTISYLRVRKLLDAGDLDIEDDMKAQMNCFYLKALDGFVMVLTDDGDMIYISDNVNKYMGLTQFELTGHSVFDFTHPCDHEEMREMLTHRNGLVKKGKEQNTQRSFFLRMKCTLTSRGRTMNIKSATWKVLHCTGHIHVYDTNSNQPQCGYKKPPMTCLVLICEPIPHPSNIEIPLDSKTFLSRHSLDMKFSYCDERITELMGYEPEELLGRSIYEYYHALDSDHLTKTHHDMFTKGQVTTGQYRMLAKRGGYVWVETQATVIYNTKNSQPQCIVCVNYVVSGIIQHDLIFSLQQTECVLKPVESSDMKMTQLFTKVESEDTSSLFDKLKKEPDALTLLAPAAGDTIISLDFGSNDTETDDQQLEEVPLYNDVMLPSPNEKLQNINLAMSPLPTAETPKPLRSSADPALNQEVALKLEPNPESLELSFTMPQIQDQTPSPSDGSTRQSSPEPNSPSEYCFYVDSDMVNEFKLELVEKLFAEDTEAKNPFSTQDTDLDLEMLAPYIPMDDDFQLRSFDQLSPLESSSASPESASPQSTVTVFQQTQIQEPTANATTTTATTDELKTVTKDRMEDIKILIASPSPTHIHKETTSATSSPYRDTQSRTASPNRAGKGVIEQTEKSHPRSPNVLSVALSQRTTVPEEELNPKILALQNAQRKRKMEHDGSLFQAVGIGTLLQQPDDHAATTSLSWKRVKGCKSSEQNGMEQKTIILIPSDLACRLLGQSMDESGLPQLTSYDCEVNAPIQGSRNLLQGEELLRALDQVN
Cytochrome P450 3A4 (Homo sapiens), sequence (P08684 whole entry, looked up): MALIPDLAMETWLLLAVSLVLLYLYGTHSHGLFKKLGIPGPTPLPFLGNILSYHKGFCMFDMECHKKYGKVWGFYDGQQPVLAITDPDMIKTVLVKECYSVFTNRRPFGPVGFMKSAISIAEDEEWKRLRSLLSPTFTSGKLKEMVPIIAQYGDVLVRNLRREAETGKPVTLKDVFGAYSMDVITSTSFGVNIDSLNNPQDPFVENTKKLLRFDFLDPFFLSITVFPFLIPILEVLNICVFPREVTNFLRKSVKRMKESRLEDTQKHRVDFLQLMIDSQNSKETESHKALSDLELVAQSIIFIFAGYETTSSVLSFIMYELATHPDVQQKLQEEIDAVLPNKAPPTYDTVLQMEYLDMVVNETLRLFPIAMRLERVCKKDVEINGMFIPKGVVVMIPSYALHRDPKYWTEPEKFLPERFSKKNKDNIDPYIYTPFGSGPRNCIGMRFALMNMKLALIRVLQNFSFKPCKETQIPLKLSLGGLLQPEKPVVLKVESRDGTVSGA
Cytochrome P450 3A7 (Homo sapiens), sequence (P24462 whole entry, looked up): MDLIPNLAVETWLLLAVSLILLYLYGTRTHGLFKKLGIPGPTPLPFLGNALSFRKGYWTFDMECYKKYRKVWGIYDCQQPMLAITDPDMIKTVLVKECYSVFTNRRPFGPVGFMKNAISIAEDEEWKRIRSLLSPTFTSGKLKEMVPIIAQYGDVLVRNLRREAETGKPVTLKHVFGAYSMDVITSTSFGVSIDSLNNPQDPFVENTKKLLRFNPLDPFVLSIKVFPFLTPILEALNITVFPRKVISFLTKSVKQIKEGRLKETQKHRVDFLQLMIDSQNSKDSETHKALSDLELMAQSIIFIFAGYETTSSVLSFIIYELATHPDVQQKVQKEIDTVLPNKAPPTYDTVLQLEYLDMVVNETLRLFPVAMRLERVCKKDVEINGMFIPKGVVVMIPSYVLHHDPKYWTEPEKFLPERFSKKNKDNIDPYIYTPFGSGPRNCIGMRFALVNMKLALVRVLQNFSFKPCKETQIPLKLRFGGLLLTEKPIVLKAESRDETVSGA

With `CCCN(CCC)c1c([N+](=O)[O-])cc(S(N)(=O)=O)cc1[N+](=O)[O-]`, the half-maximal activity concentration (AC50) is 15.6 µM (active) and 12.9 µM (active) and 20.1 µM (active) in [1]; 93.5 µM (active) and 15.8 µM (active) in test [2]; 8.79 µM (active) and 12.1 µM (active) and 90.8 µM (active) in test [3]; 93.2 µM (active) and 83.6 µM (active) and 78.9 µM (active) in test [4]; 95.9 µM (active) and 78 µM (active) in test [5]; 93.8 µM (active) and 50 µM (active) in test [6]. In addition, the AC50 in [7] was 93.5 µM (active) and 35.6 µM (active) and 34.9 µM (active); in [8] it was 70.9 µM (active) and 83.9 µM (active); in [11], 94.2 µM (active) and 84.5 µM (active). The molecule was classed as inactive in test [2], in test [5], in [6], in test [8], in test [9] and in test [10]. Besides, the call in [11] was inactive.
For `C#CCOS(=O)OC1CCCCC1Oc1ccc(C(C)(C)C)cc1` (centres undefined), the AC50 in test [1] is 22.6 µM (active); in [2] it was 25.9 µM (active); in test [3], 28.8 µM (active); in test [12] it was 15.2 µM (active); in test [13] it was 29.4 µM (active); in [14], 29.5 µM (active). Besides, the concentration at half-maximal activity (AC50) in test [6] is 30.1 µM (active); in [7], 18.7 µM (active); in test [8], 28.2 µM (active); in test [9], 12.7 µM (active); in test [16] it was 9.92 µM (active); in [10], 29.7 µM (active). In addition, the AC50 was 27.2 µM (active) in [17] and 26.4 µM (active) in [11]. For the same molecule, the result in test [4], in [5] and in test [15] was inactive.
As for `Fc1ccc(Oc2ccnc3cc(Cl)cc(Cl)c23)cc1`, the AC50 is 77.7 µM (active) in test [1]; 70.1 µM (active) in test [2]; 32.8 µM (active) in test [13]; 87 µM (active) in [7]; 82.6 µM (active) in [15]; 90.5 µM (active) in test [18]. Besides, the AC50 in test [19] was 83.6 µM (active). Also, the molecule was classed as inactive in test [3], in [4], in [5], in [6], in test [8] and in test [9]. The molecule was classed as inactive in test [10], in [17] and in test [11].
